We go through 27 compounds from PubChem BioAssay (NCI).

This is part of a sample that, as a whole, favours compounds with a hit. Of some 83,000 tested, about 20% had one in any assay.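 Method: cells in 96-well plates; compound added at one concentration; 48 h incubation; percent growth measured; values under 10 scored active.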 Values without a mark were called inactive. Active and inactive are the calls of the source.

This assay relates to MDA-MB-468 breast. In words: NCI-60 one-dose screen, 48 h (100 = growth as untreated, 0 = no growth, -100 = all killed). The note with it: 10 µM unless noted.
Take `Cc1ccc(C2=Nn3c(nnc3-c3ccccc3)SC2)cc1`: the growth was 25.1%.

`OB(O)c1ccsc1-c1nc2ccc3[nH]ncc3c2c2c1CCCC2`: the growth was 8.64% (active). For `CC(C)OC(=O)Nc1cc(F)c(F)cc1F` the value was 84%. In the case of `CC(C)NCCCCCNc1cc(O)cc2cccnc12`, the growth was 18.6%.

As for `O=C(O)c1cccnc1Br`, the growth is 102%. As for `CC(C)c1[nH]ncc1-c1nc2ccc3[nH]ncc3c2c2c1CCCC2`, the figure is 69.3%; as for `CNC(=O)c1cccc(Cn2nc(C)c(NC(=O)c3ccc(COc4ccc(C(F)(F)F)cc4C)cc3)c2C)n1`, 3.58% (active). Take `N#CC1=C(c2ccc(Br)cc2)NC(SCC(=O)c2ccc(Br)cc2)NC1=O` (configuration not stated): the growth is 113%. With `NS(=O)(=O)c1ccc(C(=O)N=Nc2c(O)[nH]c3ccc(Cl)cc23)cc1`, the growth is 110%. As for `Cc1cc(N2CCOCC2)nc(N(CCCNc2ccnc3cc(Cl)ccc23)Cc2ccco2)n1`, the figure is 21.7%; as for `O=C(Cn1cncn1)Nc1ccc(-c2nc3ccccc3s2)cc1`, -29.7% (active); as for `CSc1nc(N)c2[nH]c(-c3cc4ccccc4[nH]c3=O)nc2n1`, 1.87% (active). As for `O=C1/C(=C/c2ccc([N+](=O)[O-])o2)Oc2ccc(Br)cc21`, the figure is 65.3%; as for `COc1cc(/C(=C2/O[C@@H]([C@H]3COC(C)(C)O3)[C@H]3OC(C)(C)O[C@@H]23)c2ccc3c(c2)OCO3)cc(OC)c1OC`, 69.6%.

Consider `O=C(Nc1ccc(C2=NCCCN2)cc1)Nc1ccc(C2=NCCCN2)cc1`, for which the growth is 42.2%. For `Cc1nc2n(c(=O)c1CCN1CCC(c3noc4cc(F)ccc34)CC1)CCC[C@@H]2O` the value was 100%; for `Oc1ccc(CSc2nnc(-c3cnccn3)n2-c2ccccc2)c2cccnc12`, 5.53% (active).

On to `CCC(C)NC(=O)c1ccccc1C` (configuration not stated), for which the growth was 86.7%. For `C=C1C(=O)O[C@H]2[C@H]1CC/C(COC(=O)c1ccccc1)=C\CC[C@@]1(C)O[C@@H]21` the value was -28.7% (active); for `CC(C)CCSc1nc(N)nc2nc[nH]c12`, 103%.

For `Oc1ccc(CSc2nnc(-c3ccc(Br)cc3)n2-c2ccccc2)c2cccnc12`, the growth is 36.1%. As for `CC(C)c1ccc(C(=O)OC2CCCC2)cc1`, the figure is 106%. As for `CCCCCCCC/C=C\CCCCCCCCOc1ccccc1CCOP(=O)(O)OCC[N+](C)(C)C`, the growth was 61.9%. For `CCOC(=O)CCCS(C)(=O)=O` the value was 126%; for `Cc1ccc(-c2nc3nc(-c4ccc(F)cc4)nc(N4CCCNCC4)c3o2)cc1`, -75.5% (active); for `COc1cc(OC)cc(C(=O)Nc2cnc(Nc3ccc(N4CCOCC4)nc3)nc2Oc2ccc(C(F)(F)F)cc2)c1`, 81.1%.

Consider `COc1ccc(C2=Nn3c(nnc3-n3nc(C)cc3C)SC2)cc1`, for which the growth was 22.2%.
